Results from PubChem BioAssay AID1851 (National Center for Advancing Translational Sciences (NCATS), 2009).
The campaign covered roughly 16,000 compounds. About 5,100 (32%) were called active. Another 25% or so got no clear call; they are omitted. The call rests on the fitted dose curve; in most records, active means well fitted curve in the direction sought with a large enough effect; inconclusive means small, poorly fitted or top-dose-only effect, or effect the other way; inactive means no such curve, though single readings can be large or run the other way. Some of the results follow.

Target: Cytochrome P450 3A4 (Homo sapiens) (UniProt P08684)
Sequence (P08684 whole entry, looked up): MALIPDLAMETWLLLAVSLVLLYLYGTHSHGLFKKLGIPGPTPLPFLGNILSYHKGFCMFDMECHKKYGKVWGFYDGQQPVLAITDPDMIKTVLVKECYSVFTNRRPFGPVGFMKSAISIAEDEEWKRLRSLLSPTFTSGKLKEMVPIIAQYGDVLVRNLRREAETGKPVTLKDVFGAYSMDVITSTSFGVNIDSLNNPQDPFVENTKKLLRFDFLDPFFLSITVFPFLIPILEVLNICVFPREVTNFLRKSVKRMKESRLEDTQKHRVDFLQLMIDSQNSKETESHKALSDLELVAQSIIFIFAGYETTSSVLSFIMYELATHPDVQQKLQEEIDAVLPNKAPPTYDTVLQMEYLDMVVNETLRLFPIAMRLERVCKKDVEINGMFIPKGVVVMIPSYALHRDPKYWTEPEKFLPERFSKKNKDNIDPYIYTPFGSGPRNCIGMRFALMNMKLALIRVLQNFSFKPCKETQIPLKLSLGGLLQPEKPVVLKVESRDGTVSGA
Assay: Cytochrome panel assay with activity outcomes
Details: recombinant CYP, pro-luciferin dealkylation, luminescence, p450-cyp3a4; series mostly up to 57.1 µM; activity, negative = inhibition: at the top concentration
On the % scale 0 is the no-effect control and ±100 the full control effect.

activity, negative = inhibition, inactive:
CN(C)CCCN1c2ccccc2C(C)(C)c2ccccc21 -18.6% [at 11.4 µM]
CC(C)=NOC[C@@H](O)COCc1ccco1 -14.7% [at 11.4 µM]
COC(=O)CCCC(=O)O -18.6% [at 11.4 µM]
Cc1cccc(Oc2ncnc3onc(C)c23)c1C -11%
CCOC(=O)C1(C(=O)O)NC(=O)CC1c1ccccc1 (stereo unspecified) 0.919%
O=c1[nH]ncn2cccc12 1.41%
CCOC(=O)COc1c(OC)cc(Cl)cc1C1Nc2ccccc2C(=O)N1c1ccc(F)cc1 (stereo unspecified) 1.4%
O=C(Cc1ccc(Cl)cc1)NNC(=O)Nc1cccc2ccccc12 -12.3% [at 2.29 µM]
NC1=NC(=O)/C(=C/c2cccs2)S1 10.4%
COc1cc(/C=N\Nc2nc3ccccc3[nH]2)cc(OC)c1OC -13.5% [at 2.29 µM]
CC(C)CN1CC2(CCN(C(=O)c3cccc(F)c3)CC2)C1 8.57%
Cc1cc([C@](C)(N)C(=O)O)ccc1P(=O)(O)O 0.891%
S=C(Nc1ccccc1)Nc1ccc(OCc2ccccc2)cc1 -16.9%
Cc1nn(-c2ccccc2)c(Cl)c1C(=O)Nc1c(C)n(C)n(-c2ccccc2)c1=O -15.6%
CCN=C(N)CSS(=O)(=O)O -8.49% [at 11.4 µM]
O=[N+]([O-])c1ccc2nc(-c3ccccc3)n(OCc3ccc(Cl)cc3)c2c1 1.45%
Nc1cc(Cl)ccc1Oc1ccc(Cl)cc1 13.4%
N#C/C(=C\Nc1ccccn1)C(=O)c1ccco1 -18.7% [at 11.4 µM]
CSc1nsc(SC)c1NC(=O)Nc1ccccn1 -5.92%
COCc1nnc(NC(=O)c2ccc(S(=O)(=O)N3CCCCCC3)cc2)o1 -17.3%
O=C(O)CN1CCN(Cc2ccccc2)C1=O 11.6%
COCCn1c(=O)c(C)nc2cnc(N3CCNCC3)nc21 -23.2%
Cc1[nH]n2c(=O)c3c(nc2c1-c1cccc2ccccc12)CCC3 -9.59%
Cc1cc2nc(SCCOC(=O)Nc3ccc(Cl)cc3)nc(C)c2cc1C 23.5%
Brc1ccc(-c2nnc(-c3cccc(Br)c3)o2)cc1 16.1%
N#CN(CC(N)=O)c1nc(N2CCCCC2)nc(N2CCCCC2)n1 -13.4% [at 11.4 µM]
COC(=O)c1nc(NC(=O)c2ccccc2)n[nH]1 -13.8%
COc1ccc(CO/N=C/c2c(C)[nH]c(=O)[nH]c2=O)cc1 -11.9%
CCN1CCc2c(sc(N)c2C(N)=O)C1 -1%
CCOC(=O)N1CCN(C(=O)c2ccc(Cl)c(S(=O)(=O)N3CCOCC3)c2)CC1 -3.04% [at 2.29 µM]
CN1CCN(c2ncc3nc(-c4ccccc4)c(=O)n(Cc4cccs4)c3n2)CC1 -4.51%
Cc1nc2ccccc2nc1SCC(=O)N1CCC(C)CC1 3.87% [at 2.29 µM]
CN(C)Cc1cc(Cl)c(O)c(CN(C)C)c1 -5.94% [at 11.4 µM]
CCN1C(=O)[C@H]2[C@H]3[C@H](O)[C@H](O)C/C(=N/OCC(C)C)[C@@H]3CC[C@@H]2C1=O -6.7% [at 11.4 µM]
COc1cccc(OC)c1C(=O)NC(=S)N1CCN(c2ccc(C(F)(F)F)cc2[N+](=O)[O-])CC1 -16.4% [at 2.29 µM]
O=C1Nc2ccccc2C1=Nc1ccc(S(=O)(=O)Nc2nccs2)cc1 -1.93% [at 11.4 µM]
CC1=CC(=O)CC(C)(C)[C@]1(O)/C=C\C(C)=C\C(=O)O -1.41% [at 11.4 µM]
CN1CCN(CN2C(=O)C3C4C=CC(C3C2=O)C2C3C(=O)N(CN5CCN(C)CC5)C(=O)C3C42)CC1 (stereo unspecified) -12.9% [at 11.4 µM]
Cc1cccc(C)c1OC[C@H](C)N -12.4% [at 25.6 µM]
C[N+](C)(CCCOc1ccccc1)c1ccccc1 -0.656% [at 25.6 µM]
CN1CCN(c2nc3c(c(=O)n(C)c(=O)n3C)n2C)CC1 0.305% [at 11.4 µM]
NC(=O)OC[C@H](O)COc1ccc(Cl)cc1 -3.48% [at 25.6 µM]
Cc1sc2nc(SCc3nc(-c4cccs4)no3)n(-c3ccccc3)c(=O)c2c1C -1.01%
Cn1ncc2c(Cl)ncnc21 -9.04% [at 11.4 µM]
COc1cc2ccccc2cc1C(=O)Nc1ccc(S(=O)(=O)Nc2cc(C)on2)cc1 6.01% [at 11.4 µM]

AC50, inactive:
CCCCOc1ccccc1N
C[C@H](N[C@@H](C)COc1ccccc1)[C@H](O)c1ccc(O)cc1
Cc1nnc(NC(=O)c2cccc(NC(=O)C(C)C)c2)s1

AC50, active:
Cc1ccc(Cn2cccc(NC(=O)NC3CCCCC3)c2=O)cc1 12.6 µM
CCC(C)C(NC(=O)OCc1ccccc1)C(=O)OCN1C(=O)c2ccccc2C1=O (stereo unspecified) 7.08 µM
CN(C)C(=O)c1ccc(-c2nc(Nc3ccncc3)c3ccccc3n2)cc1 15.8 µM
CC1=CC(=C2C(=O)c3ccccc3C2=O)C=C(C)N1Cc1ccco1 14.1 µM
COc1ccc2[nH]cc(CCNc3ncnc4ccc(-c5ccc6c(c5)OCO6)cc34)c2c1 2 µM
COc1ccc(Cc2nnc(NC(=O)CSc3ccc(C)cc3)s2)cc1OC 8.91 µM
Cc1ccc(C)c(S(=O)(=O)N2CCC(c3nc4c(nnn4Cc4ccc(F)cc4)c(=O)[nH]3)CC2)c1 6.31 µM
COc1ccc(C(=O)N2CCC3(CC2)CN(C(=O)Nc2cccc(C#N)c2)C3)cc1 15.8 µM
CO[C@H]1COC(=O)C/C=C\[C@H](C)[C@@H](NS(=O)(=O)c2ccc(C)cc2)COC(=O)C/C=C\[C@@H]1C 3.16 µM
Cc1cccc(-c2c3c(=O)n(C)c(=O)n(C)c3cn2C2CCCCC2)c1 7.94 µM
CCC/C=C(\CCC)C(NS(=O)(=O)c1cccc2cccnc12)c1ccc(-c2ccccc2)cc1 (stereo unspecified) 3.16 µM
COc1ccccc1NC(=O)CSc1nc2ccccc2cc1Cc1ccccc1 2.82 µM
O=C(c1ccncc1)N1CCC[C@@]2(CCN(c3ccccc3)C2)C1 3.16 µM
Fc1ccc2nc(Nc3nc4c(s3)CCCC4)sc2c1 22.4 µM
COC(=O)N1CCC[C@@]2(CCN(c3ccncc3)C2)C1 3.98 µM
O=C(c1cnccn1)N1CCC[C@@]2(CCN(c3ccccc3)C2)C1 7.94 µM
CS(=O)(=O)Nc1cccc(-c2ccc3ncnc(N4CCOCC4)c3c2)c1 7.94 µM
COc1ccc(OCCn2c(C)c(/C=N/n3cnnc3)c3ccccc32)cc1 0.501 µM
N#Cc1cc(N)ccc1Sc1ccc(Cl)cc1 5.62 µM
CCOc1cc(CNCCc2ccc(S(N)(=O)=O)cc2)cc(Cl)c1OCc1ccccc1 0.447 µM
Cc1cc(C)cc(-n2c(O)c(C=NC3CCS(=O)(=O)C3)c3ccccc3c2=O)c1 (stereo unspecified) 10 µM
CCCCCC(=O)N1CC2(CC(c3cccc(NC(=O)c4ccccc4)c3)=NO2)C[C@@H]1C(N)=O (stereo partly specified) 15.8 µM
COc1ccc(C(=O)CN2CCN(c3ccc(F)cc3)CC2)cc1OC 28.2 µM
CCOC(=O)c1sc(N(Cc2ccccc2)C(=O)CN2C(=O)CN(C)C2=O)nc1C 12.6 µM
COc1cccc([C@@H]2Oc3ccc(OC)cc3/C(=N/OC[C@@H](C)[C@H](OCc3ccccc3)C(C)C)[C@@H]2O)c1 3.16 µM
CCC(Sc1nc2n[nH]c(C)c2c(=N)n1-c1cccc(Cl)c1)C(=O)NCCOC (stereo unspecified) 2.82 µM
Cc1cccc(CNc2ncnc3ccc(-c4ccc5c(c4)OCO5)cc23)c1 2 µM
COc1ccccc1-c1ccc2ncnc(N(C)C)c2c1 5.01 µM
CC#CCCCC(=O)Nc1cc(OC)nc(OC)n1 14.1 µM
Cc1ccc(N(C(=O)c2csnn2)C(C(=O)NC(C)(C)C)c2cccs2)cc1 (stereo unspecified) 7.08 µM
CN(Cc1ccco1)c1ccnc(-c2cccc(NS(C)(=O)=O)c2)n1 6.31 µM
CCOc1cc(CNCCCN2CCOCC2)cc(Br)c1OCC(=O)Nc1cccc(C(F)(F)F)c1 4.47 µM
COC(=O)C/C=C\[C@@H](C)[C@@H](/C=N\O[C@@H](C)c1cn([C@H]2COC[C@H]2O)nn1)NS(=O)(=O)c1ccc(C)cc1 3.98 µM
Cc1ccc(Nc2ccc(-n3ccnc3)nn2)cc1C 0.0794 µM
O=C(N/N=C\c1cn(-c2ccccc2)nc1-c1ccccc1)c1ccc2c(c1)OCO2 1.58 µM
O=C(NN=C1C2CC3CC(C2)CC1C3)c1ccncc1 25.1 µM
CCC(Sc1nc(=O)cc(N)n1CCc1ccccc1)C(=O)Nc1ccccc1C#N (stereo unspecified) 0.1 µM
Cn1c(Cc2cccc3ccccc23)nnc1SCC(=O)N1CCN(c2ccccc2)CC1 1.58 µM
